According to PubChem BioAssay AID1220 (Sanford-Burnham Center for Chemical Genomics, 2008):
Out of some 190,000 compounds screened, about 1,300 (0.68%) were called active. The entries come from a sample that favours actives as a whole. A number with no mark means an inactive call. No stated cut-off is given here; in the data, active means inhibition above about 50%; inactive means the rest.

What follows are compounds tested against Mannose-6-phosphate isomerase (Homo sapiens) (UniProt P34949) (assay: MPI inhibition at elevated mannose 6-phosphate – biochemical, fluorescence intensity, high mannose 6-phosphate, primary screen (AID 1220)). Conditions: recombinant PMI enzyme, coupled fluorescence intensity; at 20 µM; active compounds read high.
Chain of Mannose-6-phosphate isomerase (Homo sapiens) (P34949 whole entry, looked up): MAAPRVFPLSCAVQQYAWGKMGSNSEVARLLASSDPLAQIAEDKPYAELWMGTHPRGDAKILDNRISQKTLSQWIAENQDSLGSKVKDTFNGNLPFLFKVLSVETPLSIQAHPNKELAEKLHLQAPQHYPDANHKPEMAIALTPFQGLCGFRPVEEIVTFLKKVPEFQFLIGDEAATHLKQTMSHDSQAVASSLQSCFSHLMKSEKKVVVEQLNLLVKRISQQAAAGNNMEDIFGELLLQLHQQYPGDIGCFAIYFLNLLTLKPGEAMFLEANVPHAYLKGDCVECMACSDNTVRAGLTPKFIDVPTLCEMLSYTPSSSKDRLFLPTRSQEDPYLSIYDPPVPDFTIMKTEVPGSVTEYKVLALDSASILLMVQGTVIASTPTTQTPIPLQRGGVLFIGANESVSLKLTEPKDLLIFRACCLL

| Structure (SMILES) | inhibition |
| --- | --- |
| COc1ccc(NC(C)C(=O)Nc2cc(C(F)(F)F)ccc2N2CCOCC2)c(OC)c1 (centres undefined) | 24% |
| CCCc1nc(N)c(C#N)c(N)c1C#N | 3.2% |
| CCSC1=C(C#N)C(c2ccc3c(c2)OCO3)C2=C(CCCC2=O)N1 (centres undefined) | 7.2% |
| CC(=O)OCCNc1cc(SC(C)C)c2nonc2c1[N+](=O)[O-] | 52% (active) |
| CC(C)C(NC(=O)c1ccc(Br)cc1)C(=O)NC1=NCCS1 (centres undefined) | -3% |
| Cc1nc2ccc(Cl)cc2nc(C)/c1=N\O | 32.9% |
| C=CCN(CC=C)C(=S)Nc1ccc2nsnc2c1 | 55.3% (active) |
| COc1cccc(C(=O)Oc2c(CN3CCOCC3)cc(Cl)c3cccnc23)c1 | 24% |
| O=C1OCCC1Sc1nc2ccccc2c(=O)n1Cc1ccccc1 (centres undefined) | -1.6% |
| COc1ccccc1-c1nnc(NC(=O)C(C)Sc2nncn2C)s1 (centres undefined) | -2.2% |
| CCOC(=O)N1CCN(C(=O)Nc2ccc3nc(C)c(C)nc3c2)CC1 | 48.9% |
| COc1ccc2ccccc2c1C1CC(=O)N2CN(C3CCCCC3)CSC2=C1C#N (centres undefined) | 52.1% (active) |
| COc1cc(C(=O)O/N=C2/C=CC(=O)C(C)=C2C)cc(OC)c1OC | 66% (active) |
| CCCCn1nnnc1SCC(=O)c1ccc(C)c(C)c1 | 7.7% |
| CCOC(=O)COn1c(=O)c(=O)n(O)c2ccccc21 | 24.9% |
| CN(C)c1ccc(C(=O)/C=C/c2ccco2)cc1 | 38.7% |
| Cc1ccc(-n2nc3ccc(N)cc3n2)cc1 | 31.3% |
| O=C(Nc1ccc(Cl)cc1)N(Cc1nnc2n1CCCCC2)c1ccccc1 | -8.1% |
| Cc1ccc(NC(=O)C(Nc2ccccc2)c2ccccc2)cc1 (centres undefined) | 1.5% |
| Nc1ccc2c(C(F)(F)F)cc(C(F)(F)F)nc2n1 | 53.7% (active) |
| Cc1cc(Cl)ccc1NC(=O)Cn1cncn1 | 62.6% (active) |
| CCN1C(=O)c2cccc3c(NC(=O)C(C)(C)C)ccc1c23 | 11.8% |
| CCOC(=O)C1CCCN(C(=O)c2cn(CC)c(=O)c3cc(OC)c(OC)cc23)C1 (centres undefined) | -1.3% |
| CCCCOC(=O)c1ccc(NC(=S)NC(=O)c2c(Cl)cnn2C)cc1 | 62.3% (active) |

| Structure (SMILES) | inhibition |
| --- | --- |
| CCOC(=O)c1c(C)n(C)c2ccc(O)c(CN3CCCCC3)c12 | 8.7% |
| CC(=O)Nc1nonc1NC(C)=O | 10.7% |
| COc1ccc(S(=O)(=O)c2ccc(OC)cc2)cc1 | 6.7% |
| O=C(NCC(c1cccnc1)N1CCN(c2ccccc2)CC1)C1CCCCC1 (centres undefined) | 8.8% |
| CCCCN=C1C([N+](=O)[O-])=CC=C2C1=NC1(CCCCC1)N2O | 53% (active) |
| CC(NC(=O)c1cc2ccccc2o1)c1ccccc1 (centres undefined) | -9.3% |
| CC(C)OCCCNc1ncc2c(n1)CC(c1ccccc1)CC2=O (centres undefined) | 53.2% (active) |
| Cc1c(Cc2ccccc2)c(=O)oc2c(CN(C)C)c(O)c(Cl)cc12 | 7.5% |
| COc1ccc2c(C)c(Cc3ccccc3)c(=O)oc2c1OC | 0.1% |
| COc1cnc(-c2ccccn2)nc1Sc1cccc(Cl)c1 | 2.4% |
| O=C(C1CCN(S(=O)(=O)N2CCC3(CC2)OCCO3)CC1)N1CCCCC1 | 11% |
| O=C(Sc1cccc2cccnc12)c1ccc(F)cc1 | 11.3% |
| CCCC(=O)OCCNc1cc(Sc2nccn2C)c2nonc2c1[N+](=O)[O-] | 30.4% |
| [O-]/C(=C(\C(=S)Nc1cccc2ccccc12)[n+]1ccccc1)c1cccs1 | 65.7% (active) |
| CN1CCN(C(=O)C2=C[C@@H](c3ccc(C(F)(F)F)cc3)C[C@@H](OCCCCO)O2)CC1 | 1.4% |
| CC(=O)NC1(C2CCCCC2=O)CCCCC1 (centres undefined) | 4.2% |
| O=C(COC(=O)c1sc2cc(F)ccc2c1Cl)Nc1ncc(Cl)cc1Cl | 13.4% |
| Cc1ccc(CNC(=O)CCc2nc3ccccc3c(=O)[nH]2)cc1 | 2.2% |
| N#C/C(=C\c1ccc(-c2ccccc2[N+](=O)[O-])o1)C(=O)N1CCOCC1 | 45.8% |
| O=C(COC(=O)c1cccs1)Nc1cc(S(=O)(=O)N2CCOCC2)ccc1Cl | -2.3% |
| CC(=O)Nc1ccc2c(c1)C(=O)c1ccccc1C2=O | -69.9% |
| NC(=O)C1CCN(C(=O)C2CCN(S(=O)(=O)c3ccccc3)CC2)CC1 | 5% |
| O=C(O)COc1ccccc1C(Nc1cccnc1)c1cc(Cl)c2cccnc2c1O (centres undefined) | 32% |
| CN1C=CC2=C(C#N)C(N)C(C#N)(C#N)C(c3ccccc3)C2C1 (centres undefined) | 18.5% |

| Structure (SMILES) | inhibition |
| --- | --- |
| CCN1CCN(c2cc(C)c3cc(NC(=S)NCCCN4CCc5ccccc5C4)ccc3n2)CC1 | 27.2% |
| COc1ccc(S(=O)(=O)CCC(=O)N2c3ccccc3CC2C)cc1 (centres undefined) | 2% |
| Oc1ccc(/C=N/Nc2nc(N3CCCC3)nc(N3CCCC3)n2)cc1O | 27% |
| O=C(COC(=O)c1ccccc1)Nc1cc(Cl)ccc1Oc1ccccc1 | 0.2% |
| COc1ccc(CNC(=O)C(c2ccncc2)N(C(=O)Cc2cccs2)c2ccccc2)cc1 (centres undefined) | 1.9% |
| COc1ccc(S(=O)(=O)Nc2cc3c4c(oc3c3ccccc23)CC(C)(C)CC4=O)cc1 | 50.1% (active) |
| Cc1occc1-c1nnc(SCC(=O)N2CCOCC2)n1CC(C)C | 6.1% |
| O=C(COC(=O)c1nc(Cl)ccc1Cl)Nc1ccc2c(c1)OCO2 | 8.3% |
| CCN(C(=O)COc1cccnc1[N+](=O)[O-])C1CCS(=O)(=O)C1 (centres undefined) | 43.2% |
| O=C(c1cc2nc(-c3ccc(Cl)cc3)cc(C(F)(F)F)n2n1)N1CCOCC1 | 9.1% |
| COc1cccc(NC(=O)CSc2nc3c(c(=O)n2C)SC(C)C3)c1 (centres undefined) | 2.4% |
| Cc1ccc(NS(=O)(=O)c2cc([N+](=O)[O-])ccc2NNC(=S)Nc2cc(C)ccc2C)c(C)c1 | 9.1% |
| COc1ccc(C(=O)Nc2cccc(C(C)=O)c2)cc1OC | -4.1% |
| CCOc1ccc(N=Nc2c(=O)[nH]n3c(C)cc(C)nc23)cc1 | 18% |
| Cc1ccc(/C(N)=N/OC(=O)c2cccc(F)c2)cc1 | 3.9% |
| Cc1ccc(O)c(NC(=O)c2noc3c2CCc2ccccc2-3)c1 | 13% |
| COC(=O)N/N=C/c1cc(Br)ccc1O | 13.6% |
| CSc1ccc(/C=N/NC(=O)CNc2cccc3ccccc23)cc1 | 17.1% |
| COCCNC(=O)C1CCCN(c2nn3c(=O)cc(C)nc3s2)C1 (centres undefined) | 7.2% |
| Cc1cc(C)c2nc(N)sc2c1 | 7.6% |
| COc1ccc(-c2csc(Cc3nnc(N4CCOCC4)n3-c3ccccc3)n2)cc1OC | -41% |
| Cc1ccc(OCC(=O)N/N=C\c2c(C)[nH]n(-c3ccccc3)c2=O)c([N+](=O)[O-])c1 | -3.5% |
| CCOC(=O)/C(=C/c1c(C)n(C)c2ccc([N+](=O)[O-])cc12)C(C)=O | 2.1% |
| COc1ccc(N2CCC(CNC(=S)Nc3cccc(OC)c3)C2)cc1 (centres undefined) | 45.4% |

| Structure (SMILES) | inhibition |
| --- | --- |
| Cc1ccc2nc(/C(C#N)=C\c3ccc(N4CCOCC4)o3)[nH]c2c1 | 59.9% (active) |
| C(=Nc1ccc(Nc2ccccc2)cc1)c1ccc2ccccc2c1 | -17.3% |
| O=C(O)C1CC=CCC1C(=O)NCCc1csc(-c2ccccc2)n1 (centres undefined) | -17.1% |
| CCOC(=O)c1c(C)cc(=O)oc1C | 3.9% |
| Cc1c(Br)c(=O)oc2c(Br)c(O)c(O)cc12 | -33.8% |
| Fc1ccc2nc(N3CCOCC3)sc2c1 | -5.9% |
| O=C(O)c1ccccc1C(=O)Nc1ccc(Br)c2cccnc12 | 53.1% (active) |
| CC(=O)N1C(=O)/C(=C2\SC(=S)N(NS(=O)(=O)c3ccc(C)cc3)C2=O)c2ccccc21 | 38.2% |
| Cc1ccc(S(=O)OCC(=O)Nc2cc(Cl)ccc2N2CCOCC2)cc1 (centres undefined) | 52% (active) |
| Cc1ccc2cccc(OCC(=O)c3cc(C)n(Cc4ccco4)c3C)c2n1 | 20.9% |
| CCC(=O)Nc1nc2c(s1)COc1ccccc1-2 | 6.3% |
| Nc1cc(OCC(F)(F)F)cc([N+](=O)[O-])c1 | -2.2% |
| O=C1/C(=C\c2ccco2)SC(=S)N1c1ccccc1 | 51.3% (active) |
| COC(=O)c1ccc(NC(=O)C(=O)c2cccn2C)cc1 | 52.2% (active) |
| Cc1cccc(C=Nc2ccc3c(c2)oc2ccccc23)c1O | 30.1% |
| CC(C)N1CC=C2C(C#N)=C(N)C(C#N)(C#N)C(c3ccccc3)C2C1 (centres undefined) | 20.5% |
| O=C(Cn1nc(C(F)(F)F)c2c1CCC2)N1CCN(c2ccccc2)CC1 | 9.9% |
| Cc1nn(-c2ccccc2)c(C)c1C(=O)OCC(=O)c1c(N)n(CC(C)C)c(=O)n(C)c1=O | 4.3% |
| CSCCNC(=O)c1ccc(OC2CCN(CCc3ccccc3)CC2)cc1 | -9.3% |
| CCN(CC)c1cc(C)c2cc(NC(=O)c3ccc(Br)o3)ccc2n1 | 70.4% (active) |
| CCN(CC)c1ccc(/C=N/Nc2ccc(C)cc2)c(O)c1 | -70.5% |
| Cc1ccc(N=Cc2c(O)ccc3ccccc23)cc1F | 51.7% (active) |
